Sampled rows, rich in hits. Any-hit rate of the full collection: about 4.7%.
tim23-1 inh: tim23-1 yeast growth inhibition. S. cerevisiae tim23-1 growth, BacTiter-Glo luminescence, 24 h. inhibition, % at 20 µM. 1.3% of 330,000 active;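 active = growth inhibition of the mutant yeast at or above 50%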;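 also: temperature-sensitive mutant grown at 25 °C; plate controls were DMSO-treated mutant yeast for no effect and medium wells lacking yeast for full effect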
TIM10 inh: growth inhibitors of TIM10 yeast strain; inhibition, % at 10 µM; 1.4% of 330,000 active; S. cerevisiae TIM10 strain growth, BacTiter-Glo luminescence, 24 h;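 active = inhibition of 40% or more at the single tested concentration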;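 also: wild-type TIM10 isogenic control strain grown at permissive 25 °C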
SKKanGAS inh: inhibitors of SKKanGAS S. pyogenes growth in kanamycin (SK-promoter or general growth effect); 1.3% of 300,000 active; BacTiter-Glo, 6 h; inhibition, % at 7.5 µM;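 active = mean replicate score, as percent of positive control median, at least 50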;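 also: strain carries kanamycin resistance gene driven by streptokinase promoter and grows in 40 µg/ml kanamycin; loss of luminescence reflects streptokinase promoter inhibition or plain growth inhibition; 0% = median of DMSO wells and 100% = positive control at its reference dose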
ATG4B inhibitor: ATG4B (human) cysteine protease inhibition; 0.51% of 340,000 active; inhibition, % at 8.33 µM; ATG4B cleavage of LC3-PLA2, NBD-HPC fluorescence, 1 h; Q9Y4P1; AID 504462; in the data active = inhibition above about 40%
Target sequence (Q9Y4P1 whole entry, looked up): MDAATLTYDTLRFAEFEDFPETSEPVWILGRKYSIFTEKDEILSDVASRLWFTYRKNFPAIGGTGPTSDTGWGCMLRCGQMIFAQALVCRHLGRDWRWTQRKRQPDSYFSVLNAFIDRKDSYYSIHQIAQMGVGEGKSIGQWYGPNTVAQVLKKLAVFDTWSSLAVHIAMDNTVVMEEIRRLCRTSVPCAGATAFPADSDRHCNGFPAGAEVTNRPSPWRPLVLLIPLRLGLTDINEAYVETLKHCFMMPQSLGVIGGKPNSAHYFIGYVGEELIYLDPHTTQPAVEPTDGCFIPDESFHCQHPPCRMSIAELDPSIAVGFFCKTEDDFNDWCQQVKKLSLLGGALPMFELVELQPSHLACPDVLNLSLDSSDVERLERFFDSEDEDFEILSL
PfHsp90 yeast 2: growth inhibition of yeast expressing Plasmodium Hsp90; S. cerevisiae expressing PfHsp90, BacTiter-Glo ATP, 48 h; yeast lacking PDR1 and PDR3 efflux regulators; inhibition, % at 9.4 µM; 0.32% of 310,000 active; AID 504621;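 active = every replicate shows inhibition above about 80%, whatever the replicate mean, limit read from the data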;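 also: 0% = DMSO neutral controls and 100% = 20 µM radicicol positive controls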
tim10-1 inh: inhibits growth of tim10-1 mutant yeast; S. cerevisiae tim10-1 ts strain growth, BacTiter-Glo, 24 h; inhibition, % at 20 µM; 2.2% of 330,000 active; AID 463190;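 active = inhibition of at least 40%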;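 also: mutant grown at 25 °C; 0% = DMSO wells with yeast and 100% = wells holding no yeast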
ATG4B conf: ATG4B (human) inhibition, single-dose confirmed; shares compounds with ATG4B inhibitor; ATG4B protease fluorescent substrate cleavage assay; inhibition, % at 8.33 µM; 92% of 320 active; in the data active = inhibition above about 39%
PLA2 counter: inhibits human PLA2, flagging false ATG4B inhibitors; shares compounds with ATG4B inhibitor; purified PLA2, NBD-C6-HPC fluorescence, 45 min; inhibition, % at 8.33 µM; 66% of 1,600 active; AID 588402; in the data active = inhibition above about 50%
Target sequence (P04054 whole entry, looked up): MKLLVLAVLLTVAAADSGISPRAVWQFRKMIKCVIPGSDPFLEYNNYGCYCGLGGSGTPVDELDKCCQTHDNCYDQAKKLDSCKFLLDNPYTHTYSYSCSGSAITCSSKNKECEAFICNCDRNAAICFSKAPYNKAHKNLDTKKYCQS
An asterisk follows results filed as active; x = no result shown.

SMILES | tim23-1 inh | TIM10 inh | SKKanGAS inh | ATG4B inhibitor | PfHsp90 yeast 2 | tim10-1 inh | PLA2 counter | others
COc1ccc(C2=CC3=C(Br)C(=O)C(C)(OC(=O)C4CCCC4)C(=O)C3=CO2)cc1 (stereo unspecified) | 18.1 | 12.3 | 4.4 | 65.3* | 110.2* | 17.6 | 81.3*
CCc1nc(N2CCN(C(=O)c3ccco3)CC2)c2c3c(sc2n1)CCCC3 | 2.8 | 4.0 | 2.0 | 77.9* | -14.8 | 9.1 | 86.4*
O=C1NC(=S)S/C1=C\c1cc(Cl)cc(Cl)c1O | x | x | x | 62.1* | -7.4 | x | 35.6 | ATG4B conf=39.8*
O=C1Nc2ccccc2N(O)N1c1ccc(Cl)cc1 | 3.4 | 5.4 | 0.0 | -3.1 | 34.8 | 5.4 | x
Cc1ccc(C2=Nc3ccc(Br)cc3C(c3ccncc3)=NN2)cc1 | 13.7 | 7.3 | 6.0 | 43.9* | -21.9 | -33.3 | 49.2
COc1ccc(-c2cc(C(=O)NCCCN3CCOCC3)c3ccccc3n2)cc1OC | 9.3 | 7.3 | 10.2 | -20.1 | -3.7 | 19.7 | x
Cc1c(C(=O)Nc2ccccn2)oc2c(Cl)cccc12 | 31.2 | 22.1 | 7.6 | 9.8 | -14.9 | 36.8 | x
CC(C)(C)C(=O)Nc1nnc(-c2ccncc2)o1 | 4.3 | -8.1 | -5.5 | -8.0 | -17.9 | 19.5 | x
Nc1c(N(Cc2ccco2)C(=O)c2cccc(Cl)c2)c(=O)[nH]c(=O)n1Cc1ccccc1 | 4.2 | -1.5 | x | 10.4 | -5.8 | 1.6 | x
O=C(O)CN1C(=O)/C(=C\c2cc(Br)ccc2OCc2ccccc2F)SC1=S | 36.8 | 0.9 | 68.1* | 55.8* | -11.0 | 31.5 | 51.4*
COc1coc(/C=C/C(=O)O)cc1=O | 13.5 | -3.9 | -5.7 | 6.9 | 9.9 | 4.4 | x
CN(Cc1ccc(F)cc1)C(=O)COc1ccccc1-c1ccccc1 | 13.9 | -46.2 | 11.7 | 48.1* | 9.4 | 15.8 | 48.4
COC(=O)CCC(=O)OC1(C)C(=O)C2=COC(c3ccc(OC)cc3)=CC2=C(Br)C1=O (stereo unspecified) | 25.7 | -2.1 | 4.8 | 51.0* | x | 8.6 | 56.6*
CCOc1ccc2c(c1)C(c1ccccc1)=NNC(c1ccccc1)=N2 | 0.7 | -2.2 | -4.7 | 74.8* | -31.9 | -1.4 | 72.2*
CC(=O)Nc1ncc(Cc2cccc(Cl)c2)s1 | 42.3 | 12.7 | 5.4 | 1.9 | -10.0 | 11.1 | x
Cc1cc2c(NC(=O)Nc3ccc(C(F)(F)F)cc3)cccc2nn1 | -5.2 | -11.0 | 13.1 | 11.5 | 7.4 | -4.7 | x
Oc1ccccc1C=NNc1nc2ccccc2s1 | x | x | x | 2.2 | x | x | x
S=C(c1cn(CCOc2cccc3ccccc23)c2ccccc12)N1CCCC1 | 11.1 | 21.1 | 19.7 | -11.0 | -26.5 | 5.5 | x
CCOC(=O)c1cn(Cc2c(C)c(C)c(C)c(C)c2C)nn1 | -4.9 | 4.3 | -0.4 | 61.0* | -7.2 | 8.7 | 58.8*
COc1cccc(NS(=O)(=O)c2ccc3c(c2)C2C=CCC2C(c2ccc(C(=O)O)cc2)N3)c1 (stereo unspecified) | x | x | 18.7 | 66.6* | -26.4 | x | 42.4 | ATG4B conf=62.1*
CCc1ccc2c(c1)C(c1ccncc1)=NNC(c1ccccc1)=N2 | 33.0 | 39.4 | -6.4 | 47.8* | x | 18.9 | 58.5*
O=C(CCC1CCCCC1)Nc1ccccc1-c1ccccc1 | 32.3 | 16.8 | 7.2 | 52.8* | x | 32.3 | 54.1*
C=CCn1c(SCC(O)Cn2c3ccccc3c3ccccc32)nnc1-c1ccco1 (stereo unspecified) | 15.7 | -46.3 | 17.6 | 45.8* | 18.1 | -4.7 | 47.6
O=C(NCc1ccncc1)c1cccc(S(=O)(=O)NCc2ccccc2)c1 | -11.2 | -1.7 | -11.3 | -0.1 | 6.9 | -13.9 | x
CCOc1cc(/C=C2/SC(=O)N(CC(=O)N3CCc4ccccc4C3)C2=O)ccc1OCC(=O)O | 2.2 | -0.3 | 0.5 | 55.8* | -12.5 | 10.2 | 45.0 | ATG4B conf=67.2*
SMILES | tim23-1 inh | TIM10 inh | SKKanGAS inh | ATG4B inhibitor | PfHsp90 yeast 2 | tim10-1 inh | PLA2 counter | others
O=C(NCc1ccc(Cl)cc1)c1ccccc1CCc1ccccc1 | 26.5 | 31.5 | 3.5 | 55.0* | -23.0 | 14.0 | 52.7*
C=CCN1C(=O)C(Cc2ccccc2Cl)SC1=Nc1ccc(C(=O)O)cc1 (stereo unspecified) | 18.2 | 21.0 | 4.8 | 55.3* | -7.8 | 5.1 | 58.5*
COc1ccc(/C=C(\C#N)C(=O)N=CN(C)C)cc1 | 13.7 | 8.0 | -9.1 | 2.3 | 14.8 | 19.8 | x
COc1ccc(C2=CC3=C(Br)C(=O)C(C)(OC(=O)c4ccc(Cl)nc4)C(=O)C3=CO2)cc1 (stereo unspecified) | 37.2 | 16.3 | 7.2 | 66.5* | x | 22.7 | 58.7*
Cc1ccc(Cl)cc1NS(=O)(=O)c1ccccc1 | x | x | x | 7.4 | x | x | x
O=C(C1=C[C@@H](c2ccc3c(c2)OCO3)C[C@@H](OCc2ccc(CO)cc2)O1)N1CCOCC1 | 18.2 | 6.0 | 0.1 | -4.2 | -5.4 | 9.4 | x
CCCCNC(=O)/C(C#N)=C/c1ccc(C(=O)OC)cc1 | 6.7 | 10.4 | -6.5 | -1.5 | -10.2 | 20.8 | x
CC1CCc2nc3ccc(S(=O)(=O)N4CCC(C(=O)NCc5ccccc5Cl)CC4)cc3c(C(=O)O)c2C1 (stereo unspecified) | 11.2 | 5.0 | 0.6 | 54.8* | 0.3 | 15.6 | 79.2*
O=C(O)c1cc([N+](=O)[O-])ccc1NCc1ccccc1Cl | 20.2 | 12.1 | 20.2 | 48.3* | 5.5 | 15.1 | 45.3 | ATG4B conf=63.8*
Cc1ccc(NC(=S)NC2CCSc3ccccc32)cc1C (stereo unspecified) | 45.5 | 27.3 | 60.9* | 41.0* | -35.9 | 27.0 | 53.2*
CC(C)NC(=O)NC(=O)CSc1nnc(COc2ccccc2F)n1C(C)C1CC2CCC1C2 (stereo unspecified) | 36.1 | 28.5 | 50.8* | 42.2* | -10.3 | 33.7 | 43.5
COc1cc(C(=O)NC(=S)Nc2ccccc2N2CCOCC2)cc(OC)c1OC | 17.1 | 28.5 | -9.6 | 3.0 | -4.4 | 38.0 | x
COc1ccc2c(c1)C(c1ccc(C)o1)=NNC(c1ccccc1)=N2 | 19.6 | 27.3 | -4.0 | 42.3* | x | 22.3 | 42.1 | ATG4B conf=68.7*
OC(CN1CCCCC1)Cn1c2ccc(Cl)cc2c2cc(Cl)ccc21 (stereo unspecified) | -22.3 | -25.7 | 4.7 | 2.2 | 2.4 | -10.4 | x
COC(=O)C(Sc1nc(C)cc(C)c1C#N)c1ccccc1 (stereo unspecified) | 24.9 | 27.8 | 7.3 | 49.6* | 18.4 | 28.5 | 56.2*
CC(O)CNc1nc2sc3c(c2c(=O)n1CCc1ccccc1)CCCCC3 (stereo unspecified) | 40.8 | 26.2 | 12.5 | 41.1* | 12.2 | 35.1 | 55.2*
COc1ccc(/C(N)=N/OC(=O)c2ccc(Br)o2)cc1 | -16.5 | -5.4 | 2.4 | -0.2 | -25.4 | 17.5 | x

Assay outcomes as filed in PubChem BioAssay.
